The full data set covers some 8,800 targets. This sample favours those with a hit. About 0.5% of all pairs of compound and target were hits.
What was measured:
Assay in all cases: log2 fold change, soluble protein after heating vs DMSO (PISA); higher = thermal stabilisation; K562 lysate, 10 uM; active = over 0.2 and 3.5 SD of the protein, either way, in both replicates (recomputed)
[1] = compound: C#Cc1cccc(Nc2ncnc3cc(OCCOC)c(OCCOC)cc23)c1 [erlotinib]
Procedure, shortened: (§1)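 Pellets of K562 cells were dounce-homogenised in PBS pH 7.4 with 1 mM MgCl2, and the crude extract was held at 1 mg/mL protein for a 30 min treatment with 10 μM compound. Aliquots were heated for 3 min over 48°C-58°C and pooled before NP-40 was added to 0.5% at 4°C. The supernatant from 21,000xg for 90 min was quantified by TMTpro 16plex LC-MS/MS with channel sums equalised. Values are reported from duplicates as log-two fold change in thermal stability relative to solvent controls.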

[2] = compound: C/C(=N\NC(=O)C1=CC(=CC=C1)S(=O)(=O)N2CCOCC2)/C3=C(C=CC(=C3)Cl)O
Procedure, shortened: as §1

[3] = compound: C1=CC(=CC=C1C2=NC3=C(N2)C=C(C=C3)C(=O)N)OC4=CC=C(C=C4)Cl
Procedure, shortened: as §1

[4] = compound: C1=CC2=C(C=CC(=C2)/C=C\3/C(=O)NC(=NCC4=CC=CS4)S3)N=C1
Procedure, shortened: as §1

[5] = compound: C1=CC2=NC=CN=C2C=C1/C=C/3\C(=O)NC(=O)S3
Procedure, shortened: as §1

[6] = compound: C1=CC=C(C=C1)C2=NC(=C(N2)C3=CC=NC=C3)C4=CC(=C(C=C4)Cl)O
Procedure, shortened: as §1

[7] = compound: C1=CC=C2C(=C1)C3=NNC4=CC=CC(=C43)C2=O
Procedure, shortened: as §1

[8] = compound: C1CCN(C1)C(=O)NC2=CC=CC(=C2)NC3=NC=C(C(=N3)NCCC4=CN=CN4)Br
Procedure, shortened: as §1

[9] = compound: C1CN(CCC1(CC2=CC=C(C=C2)Cl)N)C3=NC=NC4=C3C=CN4
Procedure, shortened: as §1

[10] = compound: C1COCCN1CCN2C3=CC=CC=C3N=C2NC(=O)C4=CC(=CC=C4)[N+](=O)[O-] [IRAK-1-4 Inhibitor I]
Procedure, shortened: as §1

[11] = compound: C=CC(=O)N1CCC[C@@H](n2nc(-c3ccc(Oc4ccccc4)cc3)c3c(N)ncnc32)C1 [ibrutinib]
Procedure, shortened: as §1

[12] = compound: CC(=O)c1cnc2ccc(-c3cc(Cl)c(O)c(Cl)c3)nc2c1N[C@H]1CC[C@H](CN(C)C)CC1
Procedure, shortened: as §1

[13] = compound: CC(C)(C)Cn1c(N)nc2ccc(-c3[nH]c(C(C)(C)C)nc3-c3ccc(F)cc3)nc21 [ralimetinib]
Procedure, shortened: as §1

[14] = compound: CC(C)(O)CC(=O)NCCn1ccc2ncnc(Nc3ccc(Oc4cccc(C(F)(F)F)c4)c(Cl)c3)c21
Procedure, shortened: as §1

[15] = compound: CC(C)C1=C2N=C(C=C(N2N=C1)NCC3=CC=CC=C3)NCCCCCCN
Procedure, shortened: as §1

[16] = compound: CC1=C(C(CC(=O)N1)C2=CC=C(C=C2)C(F)(F)F)C(=O)NC3=C(C=C4C(=C3)C=NN4)F
Procedure, shortened: as §1

[17] = compound: CC1=C(C2=C(C=C1)C(=O)C3=CC=CC=C3N2CCCN)C
Procedure, shortened: as §1

[18] = compound: CC1=C(C=C(C=C1)NC(=O)C2=CC(=CC=C2)C(C)(C)C#N)NC3=CC4=C(C=C3)N=CN(C4=O)C
Procedure, shortened: as §1

[19] = compound: CC1=C(C=C(C=C1)NC(=O)C2=CC(=CC=C2)N(C)C)NC(=O)C3=CC=C(C=C3)O
Procedure, shortened: as §1

[20] = compound: CC1=CC=C(C=C1)SC2=C3C=C(SC3=CN=C2)C(=O)N
Procedure, shortened: as §1

Measured: log2 fold change

NEBL isoform 2 (UniProt O76041)
Sequence of UniProt O76041 (O76041 whole entry, looked up): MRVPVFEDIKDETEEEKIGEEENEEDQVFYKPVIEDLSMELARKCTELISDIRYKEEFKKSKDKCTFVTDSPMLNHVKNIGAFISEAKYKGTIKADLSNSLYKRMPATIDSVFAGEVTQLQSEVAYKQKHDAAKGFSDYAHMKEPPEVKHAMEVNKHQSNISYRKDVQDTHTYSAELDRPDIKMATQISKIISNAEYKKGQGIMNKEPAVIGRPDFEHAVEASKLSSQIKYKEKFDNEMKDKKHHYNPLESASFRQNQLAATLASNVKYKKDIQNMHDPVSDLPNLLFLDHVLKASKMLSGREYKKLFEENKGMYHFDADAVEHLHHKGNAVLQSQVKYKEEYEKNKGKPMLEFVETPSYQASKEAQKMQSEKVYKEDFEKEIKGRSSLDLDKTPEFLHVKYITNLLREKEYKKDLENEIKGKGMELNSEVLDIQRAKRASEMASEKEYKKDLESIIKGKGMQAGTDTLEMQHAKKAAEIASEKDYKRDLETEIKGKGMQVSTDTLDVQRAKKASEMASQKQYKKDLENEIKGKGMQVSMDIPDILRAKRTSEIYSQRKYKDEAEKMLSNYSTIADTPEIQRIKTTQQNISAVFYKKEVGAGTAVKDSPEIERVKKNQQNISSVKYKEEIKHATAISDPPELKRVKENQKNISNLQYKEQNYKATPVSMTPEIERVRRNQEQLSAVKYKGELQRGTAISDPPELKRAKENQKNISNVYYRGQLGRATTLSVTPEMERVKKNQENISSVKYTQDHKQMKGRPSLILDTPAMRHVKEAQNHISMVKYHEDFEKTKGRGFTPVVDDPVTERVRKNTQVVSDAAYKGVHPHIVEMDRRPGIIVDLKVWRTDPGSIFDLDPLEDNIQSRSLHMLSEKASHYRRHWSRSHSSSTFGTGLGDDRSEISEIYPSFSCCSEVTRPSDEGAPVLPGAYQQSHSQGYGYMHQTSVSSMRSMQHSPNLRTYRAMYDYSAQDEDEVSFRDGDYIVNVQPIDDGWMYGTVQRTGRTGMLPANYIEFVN
inactive: [1] 0 | [2] 0.081 | [3] 0.045 | [4] 0.012 | [5] 0.016 | [6] 0.015 | [7] 0.003 | [8] -0.007 | [9] -0.006 | [10] -0.005 | [11] -0.04 | [12] 0.015 | [13] -0.038 | [14] 0.027 | [15] 0.027 | [16] -0.012 | [17] -0.028 | [18] 0 | [19] 0.011 | [20] -0.013

OGT (UniProt O15294)
Sequence of UniProt O15294 (O15294 whole entry, looked up): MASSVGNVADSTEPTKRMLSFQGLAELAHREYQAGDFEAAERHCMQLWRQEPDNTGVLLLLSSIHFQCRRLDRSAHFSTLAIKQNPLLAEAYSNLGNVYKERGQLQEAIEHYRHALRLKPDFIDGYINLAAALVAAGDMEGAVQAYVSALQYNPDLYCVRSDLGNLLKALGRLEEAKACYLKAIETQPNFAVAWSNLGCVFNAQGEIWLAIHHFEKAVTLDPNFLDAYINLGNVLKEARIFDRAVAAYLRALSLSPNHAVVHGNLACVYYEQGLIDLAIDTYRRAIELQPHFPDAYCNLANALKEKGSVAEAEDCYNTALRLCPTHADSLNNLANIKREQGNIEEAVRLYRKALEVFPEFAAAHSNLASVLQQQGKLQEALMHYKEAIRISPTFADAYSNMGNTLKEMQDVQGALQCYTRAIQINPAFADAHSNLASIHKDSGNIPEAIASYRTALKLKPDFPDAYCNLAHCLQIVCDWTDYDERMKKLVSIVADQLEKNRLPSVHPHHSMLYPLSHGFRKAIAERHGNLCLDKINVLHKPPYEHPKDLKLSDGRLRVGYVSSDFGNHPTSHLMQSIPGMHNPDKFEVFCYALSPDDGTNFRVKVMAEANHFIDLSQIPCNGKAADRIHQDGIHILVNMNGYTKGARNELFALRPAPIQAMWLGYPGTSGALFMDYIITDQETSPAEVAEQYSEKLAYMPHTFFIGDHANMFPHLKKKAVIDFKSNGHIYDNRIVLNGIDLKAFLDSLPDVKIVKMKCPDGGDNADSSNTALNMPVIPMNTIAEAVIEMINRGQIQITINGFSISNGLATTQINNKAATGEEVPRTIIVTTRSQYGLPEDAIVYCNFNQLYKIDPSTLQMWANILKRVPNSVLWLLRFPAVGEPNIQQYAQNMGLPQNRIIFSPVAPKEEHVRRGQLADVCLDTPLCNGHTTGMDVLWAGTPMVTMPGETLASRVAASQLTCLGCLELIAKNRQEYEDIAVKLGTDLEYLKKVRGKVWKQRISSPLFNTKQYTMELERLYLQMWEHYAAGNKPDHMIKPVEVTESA
inactive: [1] 0.021 | [2] 0.053 | [3] 0.01 | [4] -0.008 | [5] 0.008 | [6] 0.024 | [7] -0.021 | [8] -0.006 | [9] 0.02 | [10] -0.017 | [11] -0.035 | [12] -0.024 | [13] 0.021 | [14] 0.023 | [15] -0.007 | [16] -0.009 | [17] -0.026 | [18] -0.014 | [19] 0.032 | [20] -0.005

PAXBP1 (UniProt Q9Y5B6)
inactive: [1] 0.019 | [2] -0.035 | [3] 0.025 | [4] -0.01 | [5] 0.018 | [6] 0.026 | [7] -0.04 | [8] -0.022 | [9] 0.029 | [10] 0.013 | [11] -0.004 | [12] 0.019 | [13] 0.027 | [14] -0.015 | [15] 0.006 | [16] -0.024 | [17] 0.007 | [18] -0.007 | [19] 0.077 | [20] 0.032

NEDD8 (UniProt Q15843)
Sequence of UniProt Q15843 (Q15843 whole entry, looked up): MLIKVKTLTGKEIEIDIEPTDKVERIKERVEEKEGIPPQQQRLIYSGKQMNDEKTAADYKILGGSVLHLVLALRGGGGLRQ
inactive: [1] 0.018 | [2] -0.019 | [3] 0 | [4] 0.031 | [5] -0.047 | [6] 0.011 | [7] -0.053 | [8] 0.026 | [9] 0.07 | [10] 0 | [11] 0.059 | [12] -0.013 | [13] -0.001 | [14] 0 | [15] 0.011 | [16] -0.01 | [17] 0.005 | [18] 0.077 | [19] 0.025 | [20] -0.029

NFKBIB (UniProt Q15653)
Sequence of UniProt Q15653 (Q15653 whole entry, looked up): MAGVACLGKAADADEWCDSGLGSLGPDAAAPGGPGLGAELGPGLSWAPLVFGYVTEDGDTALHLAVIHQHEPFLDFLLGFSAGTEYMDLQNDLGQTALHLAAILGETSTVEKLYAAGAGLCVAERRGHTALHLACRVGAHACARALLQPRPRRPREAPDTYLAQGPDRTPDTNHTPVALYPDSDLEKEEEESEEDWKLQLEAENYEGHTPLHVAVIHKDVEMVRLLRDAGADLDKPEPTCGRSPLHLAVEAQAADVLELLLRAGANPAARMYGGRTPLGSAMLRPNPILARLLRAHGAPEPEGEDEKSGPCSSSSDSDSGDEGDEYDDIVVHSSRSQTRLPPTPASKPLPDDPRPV
inactive: [1] 0.113 | [2] -0.135 | [3] 0 | [4] 0.03 | [5] 0.025 | [6] -0.026 | [7] 0.06 | [8] 0.016 | [9] -0.008 | [10] 0.052 | [11] -0.034 | [12] -0.037 | [13] 0.048 | [14] -0.008 | [15] -0.029 | [16] -0.012 | [17] 0 | [18] 0.033 | [19] 0.06 | [20] -0.037

MTHFD1, A0A384N5Y3
Sequence of MTHFD1, A0A384N5Y3 (A0A384N5Y3 whole entry, looked up): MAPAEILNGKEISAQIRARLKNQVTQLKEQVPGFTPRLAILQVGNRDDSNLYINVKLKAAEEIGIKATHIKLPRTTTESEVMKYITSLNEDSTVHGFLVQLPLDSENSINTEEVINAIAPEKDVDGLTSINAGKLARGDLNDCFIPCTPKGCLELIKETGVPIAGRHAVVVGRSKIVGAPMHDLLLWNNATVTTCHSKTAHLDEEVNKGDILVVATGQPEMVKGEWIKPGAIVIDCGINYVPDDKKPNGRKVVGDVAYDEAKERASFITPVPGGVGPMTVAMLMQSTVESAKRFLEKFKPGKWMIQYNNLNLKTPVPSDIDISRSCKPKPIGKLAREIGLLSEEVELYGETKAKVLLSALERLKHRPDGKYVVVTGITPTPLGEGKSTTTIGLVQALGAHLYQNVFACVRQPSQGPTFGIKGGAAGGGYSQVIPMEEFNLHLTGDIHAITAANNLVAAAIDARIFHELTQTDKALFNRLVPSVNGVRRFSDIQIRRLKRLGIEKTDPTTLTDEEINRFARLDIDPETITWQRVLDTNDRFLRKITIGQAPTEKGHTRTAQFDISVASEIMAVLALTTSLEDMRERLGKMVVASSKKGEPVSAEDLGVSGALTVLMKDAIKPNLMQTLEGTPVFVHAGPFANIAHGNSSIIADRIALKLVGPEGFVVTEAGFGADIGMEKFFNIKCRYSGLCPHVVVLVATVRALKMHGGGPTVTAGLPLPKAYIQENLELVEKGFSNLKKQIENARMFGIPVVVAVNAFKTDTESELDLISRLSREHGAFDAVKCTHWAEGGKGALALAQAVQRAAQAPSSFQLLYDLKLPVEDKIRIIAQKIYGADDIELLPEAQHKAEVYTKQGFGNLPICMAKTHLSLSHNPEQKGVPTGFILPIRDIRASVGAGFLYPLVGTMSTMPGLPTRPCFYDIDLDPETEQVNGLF
inactive: [1] 0.024 | [2] 0.041 | [3] -0.004 | [4] 0.04 | [5] 0.029 | [6] 0.02 | [7] -0.039 | [8] 0.021 | [9] 0.015 | [10] 0.002 | [11] -0.014 | [12] -0.001 | [13] 0.028 | [14] 0.028 | [15] 0.03 | [16] -0.033 | [17] -0.032 | [18] 0.003 | [19] 0.047 | [20] 0.014

NCKAP1L (UniProt P55160)
Sequence of UniProt P55160 (P55160 whole entry, looked up): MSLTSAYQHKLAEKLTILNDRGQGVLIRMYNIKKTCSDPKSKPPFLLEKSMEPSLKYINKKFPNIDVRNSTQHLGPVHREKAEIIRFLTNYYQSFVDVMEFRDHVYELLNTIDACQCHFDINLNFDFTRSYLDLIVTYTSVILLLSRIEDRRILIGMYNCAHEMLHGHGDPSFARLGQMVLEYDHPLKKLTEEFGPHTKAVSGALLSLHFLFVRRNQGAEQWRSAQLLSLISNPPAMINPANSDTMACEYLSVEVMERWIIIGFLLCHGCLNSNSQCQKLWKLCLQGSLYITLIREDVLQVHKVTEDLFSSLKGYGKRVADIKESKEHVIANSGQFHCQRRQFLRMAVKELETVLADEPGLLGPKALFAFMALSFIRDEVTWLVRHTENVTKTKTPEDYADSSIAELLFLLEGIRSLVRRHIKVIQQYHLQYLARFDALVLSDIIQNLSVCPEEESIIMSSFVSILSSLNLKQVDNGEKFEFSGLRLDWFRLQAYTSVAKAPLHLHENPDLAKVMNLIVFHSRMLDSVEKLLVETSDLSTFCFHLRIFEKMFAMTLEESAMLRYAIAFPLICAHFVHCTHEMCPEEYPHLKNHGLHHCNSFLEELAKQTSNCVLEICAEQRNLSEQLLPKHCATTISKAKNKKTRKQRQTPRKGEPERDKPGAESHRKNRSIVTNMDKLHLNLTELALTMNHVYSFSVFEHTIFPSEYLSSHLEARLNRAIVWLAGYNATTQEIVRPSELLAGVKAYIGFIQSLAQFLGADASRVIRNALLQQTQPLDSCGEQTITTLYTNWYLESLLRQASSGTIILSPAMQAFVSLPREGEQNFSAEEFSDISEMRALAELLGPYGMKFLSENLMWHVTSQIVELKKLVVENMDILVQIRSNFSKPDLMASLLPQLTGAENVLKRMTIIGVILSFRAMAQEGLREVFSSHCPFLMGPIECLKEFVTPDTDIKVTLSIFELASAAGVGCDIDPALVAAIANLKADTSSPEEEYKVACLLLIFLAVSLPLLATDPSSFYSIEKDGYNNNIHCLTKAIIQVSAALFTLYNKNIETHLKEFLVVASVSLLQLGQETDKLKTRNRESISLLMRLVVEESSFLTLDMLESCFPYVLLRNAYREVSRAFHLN
inactive: [1] 0.005 | [2] -0.06 | [3] -0.006 | [4] 0.196 | [5] 0.055 | [6] -0.032 | [7] -0.156 | [8] 0.06 | [9] 0.084 | [10] 0.06 | [11] -0.18 | [12] 0.021 | [13] 0.025 | [14] -0.04 | [15] -0.111 | [16] -0.051 | [17] -0.089 | [18] -0.012 | [19] 0.04 | [20] 0.025

PAK4 (UniProt O96013)
inactive: [1] 0 | [2] -0.076 | [3] 0.072 | [4] 0.052 | [5] -0.006 | [6] -0.005 | [7] 0.335 | [8] 0.469 | [9] 0.124 | [10] -0.044 | [11] 0.049 | [12] 0.372 | [13] -0.016 | [14] -0.001 | [15] -0.102 | [16] 0.023 | [17] -0.087 | [18] -0.064 | [19] -0.012 | [20] 0.034
